Myeloid diff MLP = compounds promoting myeloid differentiation. ER-HoxA9 myeloid progenitors, lysozyme-GFP differentiation, flow cytometry. calls only at 10 µM. 360,000 tested, 1% active. AID 624256;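 active = normalized GFP-positive differentiation at or above the plate's own cutoff, the solvent-only control mean plus 3 SD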;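 note: cells exposed to compound for four days before flow analysis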
rCAG binder = binds r(CAG) RNA repeats; r(CAG) RNA repeat, TO-PRO-1 dye displacement fluorescence; inhibition, % at 3 µM; 370,000 tested, 1.3% active; AID 651821;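 active = inhibition above the plate cutoff, the mean of all test compounds on that plate plus 3 SD, cut at about 35% in these data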;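 note: higher means more dye released from RNA so lower well fluorescence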
FAS TE block = FAS thioesterase (human) inhibition. recombinant FAS-TE, OMFH fluorogenic substrate, fluorescence endpoint. inhibition, % at 15 µM. 360,000 tested, 0.67% active. AID 602261;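 active = compounds whose normalised, plate-corrected inhibition of enzyme fluorescence in the single-dose primary screen is 50% or more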
MPTP block = inhibitors of mitochondrial permeability transition pore; isolated mouse mitochondria, Ca2+ swelling absorbance, 30 min; inhibition, % at 10 µM; 360,000 tested, 1.4% active;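 active = inhibition of 50% or more, scaled per plate between neutral and stimulator controls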
NR3A LBD binder = modulators (binders) of human NR3A ligand-binding domain. NR3A LBD differential scanning fluorimetry, Tm shift; 0% = protein alone, 100% = glycine-bound protein. Tm shift relative to glycine control, % at 25 µM. 340,000 tested, 2.5% active. AID 1259313;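 active = melting temperature shift of at least 10% of the positive control shift, at one fixed dose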
Myeloid diff CP1 = compounds promoting myeloid differentiation. shares compounds with Myeloid diff MLP. ER-HoxA9 myeloid progenitors, GFP/Mac1 double-positive flow. calls only. 2,300 tested, 2% active. AID 651706;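 active = share of green or green-and-red cells above 9 and 9% in run 1 or 4 and 3% in run 2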
GFP autofluor = counter-screen for myeloid differentiation promoters: compound fluorescence; shares compounds with Myeloid diff MLP; fluorescence response, % (no concentration beside the values); 2,300 tested, 7.4% active; ER-HoxA9 myeloid progenitors, no estrogen, GFP autofluorescence flow cytometry; vehicle wells 0%, positive control 100%;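 active = over 5% cells positive for green fluorescent reporter, or over 2% positive for both it and APC stain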
Numbers stand for hits. Compounds with a hit are over-represented: about 5.7% of the library has one in this group of screens.

What do the screens show for `CCCCNC(C(=O)Nc1ccc(Cl)c([N+](=O)[O-])c1)c1ccccc1` (centres undefined)?
Myeloid diff MLP: inactive; rCAG binder: inactive; FAS TE block: inactive; MPTP block: inactive; NR3A LBD binder: inactive

How did COc1ccccc1-c1cnc(C(O)c2ccc(CN3CCCCC3)cc2)[nH]1 (centres undefined) do in these assays?
Myeloid diff MLP: inactive; rCAG binder: inactive; FAS TE block: inactive; MPTP block: inactive

What do the screens show for `C[C@H]1O[C@@H](n2cc(F)c(=O)[nH]c2=O)[C@H](O)[C@@H]1O`?
Myeloid diff MLP: inactive; rCAG binder: inactive; FAS TE block: inactive; MPTP block: inactive; NR3A LBD binder: inactive

What do the screens show for `COC(=O)[C@]12C[C@H](CC(=O)N3CCN(C(=O)c4ccco4)CC3)C(=O)N(CCc3ccc(OC)c(OC)c3)C1=C[C@H](C(C)(C)C)O[C@@H]2C`?
rCAG binder: inactive

What do the screens show for `COc1ccc(C(O)c2nc3ccccc3n2C(C)C)cc1` (centres undefined)?
Myeloid diff MLP: inactive; rCAG binder: inactive; FAS TE block: inactive; MPTP block: inactive; NR3A LBD binder: inactive

How did O=C(NCC(c1cccs1)N1CCOCC1)c1ccc(OCc2ccccc2)cc1 (centres undefined) do in these assays?
Myeloid diff MLP: active; rCAG binder: inactive; FAS TE block: inactive; MPTP block: inactive; NR3A LBD binder: inactive; Myeloid diff CP1: inactive; GFP autofluor: inactive

How did Cn1[nH]c2c(c1=O)[C@H](c1ccc(F)cc1)O[C@H](CCc1ccccc1)C2 do in these assays?
Myeloid diff MLP: inactive; rCAG binder: inactive; FAS TE block: inactive; MPTP block: inactive

Results for Cc1cc(C)c(S(=O)(=O)NC2CC(C)(C)NC(C)(C)C2)cc1C ?
Myeloid diff MLP: active; rCAG binder: inactive; FAS TE block: inactive; MPTP block: inactive; NR3A LBD binder: inactive; Myeloid diff CP1: inactive; GFP autofluor: inactive

Results for COc1ccc(Cn2c(=O)c3[nH]cnc3n(-c3ccccc3C)c2=O)cc1 ?
Myeloid diff MLP: inactive; rCAG binder: inactive; FAS TE block: inactive; MPTP block: inactive; NR3A LBD binder: inactive; Myeloid diff CP1: inactive; GFP autofluor: inactive

What do the screens show for `CC(C)(CO)NCc1ccccc1OCC(=O)Nc1ccccc1`?
Myeloid diff MLP: inactive; rCAG binder: inactive; FAS TE block: inactive; MPTP block: inactive; NR3A LBD binder: inactive

Results for COc1ccc(C2=NN(C(N)=S)C(c3ccco3)C2)cc1 (centres undefined) ?
Myeloid diff MLP: active; rCAG binder: inactive; FAS TE block: inactive; MPTP block: inactive; NR3A LBD binder: inactive; Myeloid diff CP1: inactive; GFP autofluor: inactive

What do the screens show for `Cc1ccc2nc3c(cc2c1)CN(Cc1ccco1)C(=NCC1CCCO1)S3` (centres undefined)?
Myeloid diff MLP: inactive; rCAG binder: inactive; FAS TE block: inactive; MPTP block: inactive; NR3A LBD binder: inactive; Myeloid diff CP1: inactive; GFP autofluor: inactive

How did COc1ccccc1/C=C/C1(C(=O)NC2CCCC2)CC(=O)N1c1ccccc1 (centres undefined) do in these assays?
Myeloid diff MLP: active; rCAG binder: inactive; FAS TE block: inactive; MPTP block: inactive; NR3A LBD binder: inactive; Myeloid diff CP1: inactive; GFP autofluor: inactive

Results for O=C(OCC(=O)c1c[nH]c2ccccc12)c1ccco1 ?
Myeloid diff MLP: inactive; rCAG binder: inactive; FAS TE block: inactive; MPTP block: inactive; NR3A LBD binder: inactive

Results for COc1ccccc1NS(=O)(=O)c1ccccc1C#N ?
Myeloid diff MLP: inactive; rCAG binder: inactive; FAS TE block: inactive; MPTP block: inactive; NR3A LBD binder: inactive; Myeloid diff CP1: inactive; GFP autofluor: inactive

How did Cc1cc(NC(=O)CCN2C(=O)C3C4C=CC(C4)C3C2=O)ccc1Br (centres undefined) do in these assays?
Myeloid diff MLP: inactive; rCAG binder: inactive; FAS TE block: inactive; MPTP block: inactive; NR3A LBD binder: inactive

What do the screens show for `CCCc1nc2c(C)cc(Br)cn2c1Cc1cccc(Cl)c1`?
rCAG binder: inactive

Results for Cc1nc2nc(-c3ccco3)[nH]n2c(=O)c1C ?
Myeloid diff MLP: inactive; rCAG binder: inactive; FAS TE block: inactive; MPTP block: inactive; NR3A LBD binder: inactive; Myeloid diff CP1: inactive; GFP autofluor: inactive

Results for O=C(NN=Cc1cccc(OCc2ccccc2)c1)c1cc(-c2ccc(Cl)cc2)n[nH]1 ?
rCAG binder: inactive

What do the screens show for `CCN(CC)c1ccc2cc(S(=O)(=O)c3ccc(Cl)cc3)c(=O)oc2c1`?
Myeloid diff MLP: inactive; rCAG binder: inactive; FAS TE block: inactive; MPTP block: inactive; NR3A LBD binder: inactive; Myeloid diff CP1: inactive; GFP autofluor: inactive

Results for NNC(=O)c1ccc(COc2cccc3ccccc23)o1 ?
Myeloid diff MLP: active; rCAG binder: inactive; FAS TE block: inactive; MPTP block: inactive; NR3A LBD binder: inactive; Myeloid diff CP1: inactive; GFP autofluor: inactive

Results for COc1ccc(C(=O)Nc2ncc3c(n2)CC(C)CC3=O)cc1 (centres undefined) ?
Myeloid diff MLP: inactive; rCAG binder: inactive; FAS TE block: inactive; MPTP block: inactive; NR3A LBD binder: inactive

What do the screens show for `CN(C)c1ccc(-c2cc(NC=O)c3ncc(-c4ccc(F)c(Cl)c4)n3c2)cc1`?
Myeloid diff MLP: active; rCAG binder: inactive; FAS TE block: inactive; MPTP block: inactive; Myeloid diff CP1: inactive; GFP autofluor: inactive

Results for Cc1ccc(C(C(=O)NC2CCCC2)N(C(=O)Cc2cccs2)c2cccc(C)c2C)o1 (centres undefined) ?
Myeloid diff MLP: inactive; rCAG binder: inactive; FAS TE block: inactive; MPTP block: inactive; NR3A LBD binder: inactive; Myeloid diff CP1: inactive; GFP autofluor: inactive

How did c1ccc2c(c1)Cn1nnnc1-2 do in these assays?
Myeloid diff MLP: inactive; FAS TE block: inactive; MPTP block: inactive; NR3A LBD binder: inactive

Results for CC(=O)N1CCN(c2ccc(N3CCN(Cc4ccccc4)[C@H](C)C3)c(C)c2)[C@H](C)C1 ?
rCAG binder: inactive
